Inhibition data for 9 compounds are collected here from ChEMBL document CHEMBL1961873, “Compounds: GSK PKIS; Assays: Nanosyn kinase panel” (2012).

In assay [1] the target is Protein kinase C gamma type (Homo sapiens) (UniProt P05129). To be noted: at 1 µM.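 Note: each value is an averaged percent inhibition of the enzyme.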
The target in assay [2] is T1, Protein kinase C iota type (Homo sapiens) (UniProt P41743).
T1 sequence (whole entry): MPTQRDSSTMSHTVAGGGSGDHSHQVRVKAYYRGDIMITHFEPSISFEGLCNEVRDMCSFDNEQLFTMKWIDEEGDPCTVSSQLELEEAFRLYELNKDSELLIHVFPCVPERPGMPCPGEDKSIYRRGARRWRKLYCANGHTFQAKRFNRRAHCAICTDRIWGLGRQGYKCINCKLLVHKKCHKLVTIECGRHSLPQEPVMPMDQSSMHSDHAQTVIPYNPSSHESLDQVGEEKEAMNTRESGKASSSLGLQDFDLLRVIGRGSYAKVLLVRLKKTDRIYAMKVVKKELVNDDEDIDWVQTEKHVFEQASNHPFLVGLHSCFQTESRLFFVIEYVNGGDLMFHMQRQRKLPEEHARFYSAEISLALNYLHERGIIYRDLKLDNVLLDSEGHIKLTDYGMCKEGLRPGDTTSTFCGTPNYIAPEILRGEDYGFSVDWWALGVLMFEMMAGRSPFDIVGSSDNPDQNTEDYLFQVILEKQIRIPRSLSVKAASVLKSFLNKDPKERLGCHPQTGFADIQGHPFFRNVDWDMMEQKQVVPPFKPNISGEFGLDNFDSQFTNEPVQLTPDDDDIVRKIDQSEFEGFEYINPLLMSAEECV
To be noted: at 0.1 µM.

The target in assay [3] is T1, Protein kinase C iota type (Homo sapiens). Particulars: at 1 µM.
Assay [4] has as its target Protein kinase C theta type (Homo sapiens) (UniProt Q04759). Particulars: at 0.1 µM.
Assay [5] has the same target. Particulars: at 1 µM.
The target of assay [6] is Protein kinase C beta type (Homo sapiens) (UniProt P05771). To be noted: at 0.1 µM.
Assay [7] shares this target. To be noted: at 1 µM.
The target in assay [8] is T2, Serine/threonine-protein kinase D1 (Homo sapiens) (UniProt Q15139).
T2 sequence (whole entry): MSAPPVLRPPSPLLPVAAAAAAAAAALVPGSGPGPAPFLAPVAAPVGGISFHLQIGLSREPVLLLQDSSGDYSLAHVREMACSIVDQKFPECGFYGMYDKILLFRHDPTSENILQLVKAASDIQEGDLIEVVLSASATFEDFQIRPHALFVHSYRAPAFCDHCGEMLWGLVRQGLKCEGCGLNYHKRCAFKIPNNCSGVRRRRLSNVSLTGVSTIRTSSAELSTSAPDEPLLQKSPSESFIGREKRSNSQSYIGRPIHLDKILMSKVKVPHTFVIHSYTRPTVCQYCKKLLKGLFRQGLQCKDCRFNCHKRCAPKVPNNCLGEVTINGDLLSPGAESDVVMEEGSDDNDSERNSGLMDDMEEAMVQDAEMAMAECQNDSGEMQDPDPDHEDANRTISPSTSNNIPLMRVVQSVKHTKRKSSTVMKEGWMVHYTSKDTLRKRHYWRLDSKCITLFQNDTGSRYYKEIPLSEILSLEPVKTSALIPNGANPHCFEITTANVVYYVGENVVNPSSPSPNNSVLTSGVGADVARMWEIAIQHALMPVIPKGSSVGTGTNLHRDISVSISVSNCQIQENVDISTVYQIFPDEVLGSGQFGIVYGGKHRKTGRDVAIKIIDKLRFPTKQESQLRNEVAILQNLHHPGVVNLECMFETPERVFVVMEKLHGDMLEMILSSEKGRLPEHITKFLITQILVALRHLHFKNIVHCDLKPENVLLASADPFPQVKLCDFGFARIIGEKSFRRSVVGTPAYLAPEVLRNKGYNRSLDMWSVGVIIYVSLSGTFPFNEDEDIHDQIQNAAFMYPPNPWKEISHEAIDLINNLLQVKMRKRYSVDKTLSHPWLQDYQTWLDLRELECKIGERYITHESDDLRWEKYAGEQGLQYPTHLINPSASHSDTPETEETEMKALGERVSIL
Particulars: at 0.1 µM.

In assay [9] the target is T2, Serine/threonine-protein kinase D1 (Homo sapiens). To be noted: at 1 µM.
Assay [10] deals with T3, Serine/threonine-protein kinase D2 (Homo sapiens) (UniProt Q9BZL6).
T3 sequence (whole entry): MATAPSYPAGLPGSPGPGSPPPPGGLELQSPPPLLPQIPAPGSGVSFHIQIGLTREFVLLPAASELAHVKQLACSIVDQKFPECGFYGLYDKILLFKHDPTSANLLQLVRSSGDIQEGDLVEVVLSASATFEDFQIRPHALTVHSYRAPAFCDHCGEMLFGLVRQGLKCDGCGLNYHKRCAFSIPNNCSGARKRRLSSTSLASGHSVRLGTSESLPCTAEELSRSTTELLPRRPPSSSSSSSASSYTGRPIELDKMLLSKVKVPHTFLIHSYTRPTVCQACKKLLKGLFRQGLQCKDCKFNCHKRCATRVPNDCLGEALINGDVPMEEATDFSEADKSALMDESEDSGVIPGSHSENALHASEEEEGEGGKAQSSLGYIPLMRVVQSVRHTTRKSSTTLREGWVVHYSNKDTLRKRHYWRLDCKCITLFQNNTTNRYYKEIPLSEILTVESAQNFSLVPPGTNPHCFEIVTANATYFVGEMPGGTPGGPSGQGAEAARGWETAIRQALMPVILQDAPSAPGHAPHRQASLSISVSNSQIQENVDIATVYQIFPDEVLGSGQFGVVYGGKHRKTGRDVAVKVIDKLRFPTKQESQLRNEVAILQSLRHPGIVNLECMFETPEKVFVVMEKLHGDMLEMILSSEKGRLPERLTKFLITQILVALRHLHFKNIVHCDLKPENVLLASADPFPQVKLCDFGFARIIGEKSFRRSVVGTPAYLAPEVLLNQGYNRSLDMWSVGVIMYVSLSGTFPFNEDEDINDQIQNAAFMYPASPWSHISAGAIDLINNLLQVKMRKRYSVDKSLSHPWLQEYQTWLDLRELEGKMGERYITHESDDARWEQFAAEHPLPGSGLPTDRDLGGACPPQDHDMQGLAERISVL
Particulars: at 0.1 µM.

Sequence of Protein kinase C beta type (Homo sapiens) (P05771 2-671 limits assumed): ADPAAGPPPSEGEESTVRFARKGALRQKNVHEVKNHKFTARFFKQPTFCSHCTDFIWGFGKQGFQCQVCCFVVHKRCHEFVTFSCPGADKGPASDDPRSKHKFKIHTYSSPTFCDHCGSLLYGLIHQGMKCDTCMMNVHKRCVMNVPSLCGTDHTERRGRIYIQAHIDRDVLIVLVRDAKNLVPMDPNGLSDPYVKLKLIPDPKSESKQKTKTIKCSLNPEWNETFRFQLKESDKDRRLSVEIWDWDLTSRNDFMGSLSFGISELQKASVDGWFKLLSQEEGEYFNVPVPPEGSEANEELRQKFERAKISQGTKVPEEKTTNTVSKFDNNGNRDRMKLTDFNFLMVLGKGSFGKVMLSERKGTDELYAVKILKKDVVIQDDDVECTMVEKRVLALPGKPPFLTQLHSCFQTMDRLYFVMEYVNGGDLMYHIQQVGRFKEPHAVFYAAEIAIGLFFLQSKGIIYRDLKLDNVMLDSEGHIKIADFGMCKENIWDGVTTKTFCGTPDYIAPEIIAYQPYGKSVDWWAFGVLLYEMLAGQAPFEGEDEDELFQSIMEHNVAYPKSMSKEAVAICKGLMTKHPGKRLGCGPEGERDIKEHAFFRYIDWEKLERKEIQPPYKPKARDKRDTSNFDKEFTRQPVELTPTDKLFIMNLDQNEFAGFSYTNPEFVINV
Sequence of Protein kinase C theta type (Homo sapiens) (Q04759 whole entry, looked up): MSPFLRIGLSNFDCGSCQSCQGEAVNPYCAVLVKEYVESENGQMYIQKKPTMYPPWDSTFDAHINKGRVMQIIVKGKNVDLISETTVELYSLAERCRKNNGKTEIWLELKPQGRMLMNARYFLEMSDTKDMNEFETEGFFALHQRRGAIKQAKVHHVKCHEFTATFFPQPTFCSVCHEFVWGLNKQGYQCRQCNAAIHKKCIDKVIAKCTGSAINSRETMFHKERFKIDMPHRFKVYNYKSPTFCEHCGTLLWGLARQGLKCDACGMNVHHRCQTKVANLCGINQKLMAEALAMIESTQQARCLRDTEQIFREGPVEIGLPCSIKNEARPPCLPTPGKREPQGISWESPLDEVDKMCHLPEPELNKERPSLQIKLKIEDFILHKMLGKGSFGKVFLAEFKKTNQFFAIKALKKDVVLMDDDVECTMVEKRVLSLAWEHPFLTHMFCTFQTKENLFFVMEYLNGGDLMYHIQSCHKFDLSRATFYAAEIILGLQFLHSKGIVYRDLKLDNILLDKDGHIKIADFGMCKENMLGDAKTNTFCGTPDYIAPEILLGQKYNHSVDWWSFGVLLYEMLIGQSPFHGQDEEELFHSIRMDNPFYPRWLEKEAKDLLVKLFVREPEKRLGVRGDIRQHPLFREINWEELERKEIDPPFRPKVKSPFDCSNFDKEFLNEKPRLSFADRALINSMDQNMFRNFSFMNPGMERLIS

For orientation: inhibition means the drop in the measured response relative to a control, in per cent. Turning to `COc1cc2ncn(-c3cc(O[C@@H](C)c4ccccc4Cl)c(C(N)=O)s3)c2cc1OC`, the inhibition in assay [1] was found to be 1.93%; in [2] it was 3.86%; in assay [3], 4.88%; in assay [4], 2.16%; in assay [5] it was 3.24%; in assay [6], 1.99%. In addition, the inhibition in assay [7] is 5.36%; in assay [8], 5.25%; in assay [9], 6.69%; in [10], 4.18%.
In the case of `O=C1NC(=O)C(c2ccc(Cl)cc2)=C1Nc1ccc(Cl)c(C(=O)O)c1`, the inhibition in assay [1] was 1.73%; in assay [2], 0.12%; in assay [3], 3.71%; in [4], -0.99%; in [5] it was -0.44%; in assay [6], -0.73%. Further, the inhibition in assay [7] is 3.47%; in [8], -1.33%; in assay [9], 0.04%; in assay [10] it was -1.08%.
On to `CS(=O)(=O)CCN(CC#N)Cc1ccc(-c2ccc3ncnc(Nc4ccc(OCc5cccc(F)c5)c(Cl)c4)c3c2)o1`, for which the inhibition was -0.45% in assay [1]; 1.19% in [2]; 0.81% in assay [3]; 0.98% in [4]; 0.92% in assay [5]; 0.59% in [6]. The inhibition in assay [7] is 0.66%; in [8], -2.21%; in [9], -3.04%; in [10] it was -2.89%.
For the compound `Nc1ncnc2occ(-c3ccc(NC(=O)Nc4cc(C(F)(F)F)cc(C(F)(F)F)c4)cc3)c12`, the inhibition is -0.32% in assay [1]; 0.16% in [2]; 2.82% in assay [3]; 0.72% in assay [4]; -1.36% in assay [5]; 0.68% in assay [6]. Moreover, the inhibition came out at 0.44% in assay [7], 1.17% in assay [8], 1.94% in assay [9] and 1.61% in assay [10].
On to `Cc1cc(O)cc(C)c1/C=C/c1cncc(-c2nn[nH]n2)c1`, for which the inhibition in assay [1] was 3.79%; in [2] it was 2.14%; in [3], 2.11%; in assay [4], 2.61%; in [5], 3.08%; in assay [6], 1.15%. In addition, the inhibition in assay [7] stood at 4.04%; in assay [8], 1.38%; in assay [9], 4.65%; in [10], 2.35%.
For the compound `c1cnn2ncc(-c3ccnc(Nc4ccc5c(c4)OCCO5)n3)c2c1`, the inhibition in assay [1] amounted to 9.81%; in assay [2] it was 2.88%; in assay [3], 1.82%; in [4], 2.63%; in assay [5], 5.92%; in assay [6] it was 0.79%. For the same compound, the inhibition in assay [7] is 5.22%; in assay [8] it was 6.99%; in assay [9], 45.1%; in [10], 5.55%.
As for `CCn1c(-c2nonc2N)nc2c(N3CCCC3)nccc21`, the inhibition in assay [1] was 2.66%; in [2] it was 0.51%; in [3] it was -0.25%; in assay [4], -0.32%; in [5], 0.44%; in assay [6] it was -1.87%. The inhibition in assay [7] is 2.46%; in assay [8], -0.28%; in [9], -0.14%; in assay [10], -1.19%.
In the case of `CS(=O)(=O)CCNCc1ccc(-c2ccc3ncnc(Nc4ccc(OCc5cccc(F)c5)c(C(F)(F)F)c4)c3c2)o1`, the inhibition in assay [1] was 4.01%; in assay [2] it was 2.77%; in [3], 0.63%; in [4], 2.4%; in assay [5] it was 2.71%; in [6] it was 1.67%. The inhibition in assay [7] was 2.44%; in assay [8], 4.99%; in [9] it was 3.72%; in assay [10], 4.63%.
Take `N#Cc1c(NC(=O)c2cccc3ccccc23)sc2c1CCCC2`: the inhibition was 0.67% in [1]; 1.98% in [2]; 2.38% in assay [3]; 1.69% in assay [4]; 0.74% in assay [5]; 2.18% in assay [6]. Moreover, the inhibition in assay [7] is 2.04%; in assay [8], 4.23%; in [9] it was 4.24%; in assay [10], 2.17%.
